Consider 14 compounds from PubChem BioAssay.

The inhibition is the change of the read-out against control, counted positive when it falls.

Activity calls are given as the source filed them.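 Rule for the calls, unless noted: active = visual image review flags a hit and inhibition of aggregation exceeds 20%; inconclusive = visual hit but inhibition at or below 20%; inactive = no hit on visual image review.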

The nature of assay [1]: inhibitors of TNFa-induced NFkB p65 translocation, primary screen, imaging, HUVEC, MLSMR starter and 10KST1 sets (AID 438;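 active = inhibition above 20% together with a positive visual image hit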;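 note: compound added about 3h40 before a 20 min TNFalpha stimulation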;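 for inhibition: signal is the nuclear over cytoplasmic p65 intensity ratio per well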). As to conditions: HUVEC TNFa-induced p65 nuclear translocation; cell count: measured here: nuclei count (cytotoxicity indicator), at 2.08 µM; inhibition: at 2 µM, stronger effect = higher value, 0% TNFa-plus-vehicle, 100% no-TNFa wells.
Assay [2] in a line: inhibitors of mutant huntingtin aggregation, primary screen, imaging, exon1htt(103Q)mCFP cells, high-content imaging (AID 483).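 For nuclei count: percent of the per-plate median nuclei count of sample wells.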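 Note: compound exposure lasted 3 days before fixation.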 As to conditions: exon1htt(103Q)mCFP cell line, aggregate imaging, at 2 µM; inhibition of aggregation: stronger effect = higher value; nuclei count: measured here: cell count, toxicity.
Assay [3] can be described thus: inhibitors of E-selectin induction by TNFa, primary screen, imaging, HUVEC, immunofluorescence, MLSMR starter and 10KST1 sets (AID 487;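 active = visually confirmed hit in the image check and inhibition above 20%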;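 for inhibition: signal is fraction of cell area covered by stained E-selectin grains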;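 for nuclei count: 100% = median nuclei count of all wells on the same plate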). As to conditions: HUVEC TNFalpha-induced E-selectin immunofluorescence imaging, at 2 µM; inhibition: stronger effect = higher value; nuclei count: measured here: cell number, toxicity.
In assay [4] the target is Voltage-gated potassium channel subunit beta-2 (Rattus norvegicus) (UniProt P62483). Put plainly: KvBeta enzyme negative modulators, primary screen, biochemical, NADPH fluorescence (AID 622;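 active = fluorescence slope higher than the sample average by over 3 SD, cut at about -0.22 in these data, passing the limit was not always enough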;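 note: slope of raw intensity against log time taken from 70 to 1610 s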). As to conditions: recombinant KvBeta, 4-cyanobenzaldehyde reduction, at 10 µM, stronger effect = higher value.
Voltage-gated potassium channel subunit beta-2 (Rattus norvegicus), sequence (P62483 whole entry, looked up): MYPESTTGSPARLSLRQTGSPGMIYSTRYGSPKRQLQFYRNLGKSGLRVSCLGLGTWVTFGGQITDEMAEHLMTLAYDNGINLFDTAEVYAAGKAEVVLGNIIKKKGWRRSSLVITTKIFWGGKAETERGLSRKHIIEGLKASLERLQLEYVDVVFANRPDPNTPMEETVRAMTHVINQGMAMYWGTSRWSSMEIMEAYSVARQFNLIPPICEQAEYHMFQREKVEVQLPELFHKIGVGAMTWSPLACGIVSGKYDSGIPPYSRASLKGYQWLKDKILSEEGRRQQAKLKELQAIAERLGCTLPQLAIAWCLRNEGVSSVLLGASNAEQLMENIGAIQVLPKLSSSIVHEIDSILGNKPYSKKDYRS
Assay [5] has the same target. Nature of the assay: KvBeta positive modulators, primary screen, biochemical, NADPH fluorescence (AID 623;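 active = NADPH fluorescence slope more negative than the mean of all samples by about 3 SD, 99.7% confidence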;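 note: fluorescence intensity change per second fitted from 20 to 320 s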). As to conditions: Recombinant KvBeta, NADPH fluorescence decrease slope, 10 min; at 10 µM; stronger effect = lower value.
Assay [6] addresses Alpha-2C adrenergic receptor (Homo sapiens) (UniProt P18825). Nature of the assay: modulators of alpha2C/GIRK thallium flux, primary screen, cell-based, HEK293 alpha2C/GIRK1/2 (AID 624;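 active = fluorescence slope after compound addition differing from the mean of all screened samples at 99.7% confidence, in either direction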;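 note: slope of fluorescence ratio to pre-addition baseline per second over 15 to 24 s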). As to conditions: thallium flux BTC fluorescence, at 10 µM, actives lie on both sides.
Assay [7] is described as follows: inhibitors of Sendai virus-induced IRF3 signaling, primary screen, TLR/RLR signaling modifier project, cell-based, Sendai virus stimulus, luciferase, 10K MLSCN set (AID 602276;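 active = inhibition at or above 50% at 10 µM; inactive = inhibition below 50%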;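 note: firefly luciferase from ISG56 promoter only with Renilla not read in this screen; 0% = Sendai virus plus DMSO and 100% = medium plus DMSO without virus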). As to conditions: HEK293 RL24 IRF3 luciferase reporter, at 10 µM, stronger effect = higher value. Background: Reporter assays use an easily measured gene product as a stand-in for the process of interest.

Assay [8] in a line: inhibitors of poly I:C-induced TLR3 signaling, primary screen, cell-based, poly I:C stimulus, luciferase, 10K MLSCN set (AID 602277;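 active = inhibition of the reporter signal at or above 50%; inactive = inhibition below 50%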). As to conditions: HEK293-TLR3 RL24 IRF3 luciferase reporter, at 10 µM, stronger effect = higher value.

Alpha-2C adrenergic receptor (Homo sapiens), sequence (P18825 whole entry, looked up): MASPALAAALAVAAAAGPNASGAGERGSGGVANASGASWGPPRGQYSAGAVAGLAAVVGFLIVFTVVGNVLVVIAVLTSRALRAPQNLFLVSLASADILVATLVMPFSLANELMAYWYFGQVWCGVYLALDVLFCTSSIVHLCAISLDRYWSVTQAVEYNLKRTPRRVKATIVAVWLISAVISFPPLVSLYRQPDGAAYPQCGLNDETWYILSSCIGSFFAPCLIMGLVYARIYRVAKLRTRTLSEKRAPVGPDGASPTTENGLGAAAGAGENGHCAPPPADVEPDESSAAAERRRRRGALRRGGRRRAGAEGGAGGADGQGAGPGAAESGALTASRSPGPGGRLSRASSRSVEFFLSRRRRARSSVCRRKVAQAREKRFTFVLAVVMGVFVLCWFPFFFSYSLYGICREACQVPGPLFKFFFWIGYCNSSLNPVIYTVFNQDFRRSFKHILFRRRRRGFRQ

As to `CC1CN(c2ccc(Oc3ccccc3)cc2)c2nc3c(c(=O)n(CC(N)=O)c(=O)n3C)n2C1` (centres undefined), in assay [1], the cell count was found to be 706. Besides, the inhibition was -12.4% (inactive) in assay [1], -15.8% (inactive) in assay [3], 9.73% (inactive) in assay [7] and 22.4% (inactive) in assay [8]. Besides, in assay [2], the inhibition of aggregation is 4.2% (inactive). Also, the figures for the nuclei count in assay [2] and in assay [3] were 106% and 93.4%, respectively. Moreover, the fluorescence slope in assay [4] is -0.546 (inactive). For the same compound, the NADPH fluorescence slope in assay [5] was -6.5e-05 (inactive). Besides, the slope in assay [6] was 0.00659 (inactive).
`O=C1C2ON(c3ccc(Cl)cc3)C(c3ccco3)C2C(=O)N1c1ccccc1` (centres undefined): the cell count in assay [1] worked out at 510. In addition, the inhibition in assay [1] is -2% (inactive); in assay [3], -106% (inactive); in assay [7], -6.65% (inactive); in assay [8] it was -3.63% (inactive). Further, the inhibition of aggregation in assay [2] is 15.7% (inactive). In addition, the values for the nuclei count in assay [2] and in assay [3] were 97% and 107%, respectively. In assay [4], the fluorescence slope was -0.511 (inactive). The NADPH fluorescence slope in assay [5] is -2.4e-05 (inactive). In assay [6], the slope was 0.00581 (inactive).
For the compound `COC(=O)CSc1nc2ncc(Cl)cc2[nH]1`, the cell count in assay [1] was 542. Moreover, the inhibition is 8.6% (inactive) in assay [1], -49.2% (inactive) in assay [3], 15.8% (inactive) in assay [7] and 25.3% (inactive) in assay [8]. Further, in assay [2], the inhibition of aggregation was -23.3% (inactive). The nuclei count in assay [2] and in assay [3] was 106% throughout. In assay [4], the fluorescence slope was -0.462 (inactive). Besides, the NADPH fluorescence slope in assay [5] is -6.4e-05 (inactive). The slope in assay [6] is 0.00642 (inactive).
For `Cc1ccc(CNC(=O)COC(=O)c2c(C)noc2C)cc1`, in assay [1], the cell count is 581. In addition, the inhibition is 6.9% (inactive) in assay [1], 46% (inactive) in assay [3], -1.51% (inactive) in assay [7] and 16.4% (inactive) in assay [8]. Besides, in assay [2], the inhibition of aggregation is 23.2% (inactive). The nuclei count turned out to be 89.7% in assay [2] and 57.1% in assay [3]. The fluorescence slope in assay [4] was -0.449 (inactive). The NADPH fluorescence slope in assay [5] was -4.4e-05 (inactive). Besides, the slope in assay [6] is 0.00349 (inactive).
With `Cc1occc1-c1nc(-c2ccncc2)no1`, in assay [1], the cell count was determined as 706. Further, the inhibition in assay [1] is 7.3% (inactive); in assay [3] it was -46.6% (inactive); in assay [7], -46.9% (inactive); in assay [8], -90.8% (inactive). The inhibition of aggregation in assay [2] was 6% (inactive). For the same compound, the nuclei count in assay [2] came to 95.3%; in assay [3] it was 126%. The fluorescence slope in assay [4] was -0.523 (inactive). Besides, in assay [5], the NADPH fluorescence slope is 1.8e-05 (inactive). The slope in assay [6] was 0.00583 (inactive).
With `COc1ccccc1CNC(=O)C1CCCN(S(=O)(=O)c2cnc[nH]2)C1` (centres undefined), in assay [1], the cell count came out at 443. The inhibition in assay [1] was 49.5% (active); in assay [3], -59.5% (inactive); in assay [7], -5.95% (inactive); in assay [8], 0.0501% (inactive). Also, the inhibition of aggregation in assay [2] was 27.9% (inactive). The nuclei count stood at 87.1% in assay [2] and 103% in assay [3]. For the same compound, in assay [4], the fluorescence slope was -0.558 (inactive). The NADPH fluorescence slope in assay [5] is 7.1e-07 (inactive). For the same compound, the slope in assay [6] was 0.00747 (inactive).
As to `O=C1CCCCCN1CSc1nc2ccccc2s1`, the cell count in assay [1] is 686. The inhibition is -17.2% (inactive) in assay [1], 7.2% (inactive) in assay [3], 18.8% (inactive) in assay [7] and 27.7% (inactive) in assay [8]. Further, the inhibition of aggregation in assay [2] is -3.1% (inactive). Besides, the figures for the nuclei count in assay [2] and in assay [3] were 106% and 97.6%, respectively. In addition, in assay [4], the fluorescence slope was -0.433 (inactive). Besides, the NADPH fluorescence slope in assay [5] was -0.000138 (inactive). In addition, the slope in assay [6] is 0.00664 (inactive).
As to `Cc1sc2nc(CN3CCN(S(=O)(=O)c4cccc5nonc45)CC3)[nH]c(=O)c2c1C`, in assay [1], the cell count stood at 661. Besides, the inhibition in assay [1] was -16.4% (inactive); in assay [3], -55.1% (inactive); in assay [7] it was 3.59% (inactive); in assay [8], 1.1% (inactive). In addition, the inhibition of aggregation in assay [2] is 11.8% (inactive). For the same compound, the nuclei count in assay [2] is 60.7%; in assay [3], 116%. The fluorescence slope in assay [4] is -0.411 (inactive). Moreover, the NADPH fluorescence slope in assay [5] is -5.6e-05 (inactive). For the same compound, the slope in assay [6] was 0.00421 (inactive).
Take `Cc1cnc(NC(=O)CSc2nnc(COc3c(C)cccc3C)o2)s1`: the cell count in assay [1] was 628. Further, the inhibition was 10.9% (inactive) in assay [1], -22.4% (inactive) in assay [3], 12.1% (inactive) in assay [7] and 39% (inactive) in assay [8]. Moreover, the inhibition of aggregation in assay [2] was -2.5% (inactive). Besides, the nuclei count in assay [2] amounted to 103%; in assay [3], 121%. Also, the fluorescence slope in assay [4] was -0.537 (inactive). In addition, in assay [5], the NADPH fluorescence slope is -4.4e-05 (inactive). For the same compound, in assay [6], the slope was 0.00686 (inactive).
In the case of `C/C(N)=C(/C#N)C(=O)COC(=O)c1cc(C)n(-c2ccc(F)cc2)c1C`, the cell count in assay [1] worked out at 717. Besides, the inhibition in assay [1] was 10.2% (inactive); in assay [3] it was -93.8% (inactive); in assay [7], 15.2% (inactive); in assay [8], -211% (inactive). Further, in assay [2], the inhibition of aggregation was 2.4% (inactive). Moreover, the figures for the nuclei count in assay [2] and in assay [3] were 116% and 146%, respectively. Also, the fluorescence slope in assay [4] is -0.487 (inactive). The NADPH fluorescence slope in assay [5] was 1.6e-05 (inactive). Moreover, the slope in assay [6] is 0.00428 (inactive).
As to `CS(=O)(=O)N1CCc2cc(S(=O)(=O)Nc3ccc4oc5c(c4c3)CCCC5)ccc21`, the cell count in assay [1] amounted to 484. The inhibition in assay [1] was 7.3% (inactive); in assay [3], -40% (inactive); in assay [7], 11.9% (inactive); in assay [8] it was 3.23% (inactive). Moreover, the inhibition of aggregation in assay [2] is -8.4% (inactive). Besides, the nuclei count in assay [2] worked out at 104%; in assay [3], 121%. Further, in assay [4], the fluorescence slope was -0.531 (inactive). In addition, the NADPH fluorescence slope in assay [5] is 1.3e-05 (inactive). Further, the slope in assay [6] was 0.00786 (inactive).
On to `O=C(CSc1nc(-c2ccco2)cc(C(F)(F)F)n1)NCCCn1ccnc1`, for which the cell count in assay [1] stood at 674. The inhibition in assay [1] is -1.9% (inactive); in assay [3] it was -43.1% (inactive); in assay [7] it was -4.59% (inactive); in assay [8], 13.6% (inactive). Besides, in assay [2], the inhibition of aggregation was 2.9% (inactive). Moreover, the nuclei count in assay [2] came to 119%; in assay [3] it was 113%. Also, the fluorescence slope in assay [4] is -0.537 (inactive). The NADPH fluorescence slope in assay [5] is 2.4e-05 (inactive). Further, the slope in assay [6] was 0.0076 (inactive).
With `O=C(NCC1CCCO1)C1CCC(CNS(=O)(=O)c2ccccc2)CC1` (centres undefined), the cell count in assay [1] came to 341. Moreover, the inhibition in assay [1] was 8.1% (inactive); in assay [3], -24.2% (inactive); in assay [7], 7.1% (inactive); in assay [8] it was 10.8% (inactive). In addition, the inhibition of aggregation in assay [2] is -6% (inactive). For the same compound, the figures for the nuclei count in assay [2] and in assay [3] were 110% and 115%, respectively. Besides, in assay [4], the fluorescence slope is -0.499 (inactive). The NADPH fluorescence slope in assay [5] was -4e-05 (inactive). For the same compound, the slope in assay [6] was 0.00661 (inactive).
On to `Cc1ccc(OCc2nnc(SCC(=O)N3CCOCC3)n2C)cc1`, for which the cell count in assay [1] turned out to be 594. In addition, the inhibition is -12.9% (inactive) in assay [1], -58.9% (inactive) in assay [3], -1.5% (inactive) in assay [7] and 6.14% (inactive) in assay [8]. Further, the inhibition of aggregation in assay [2] was 6.8% (inactive). Moreover, the nuclei count in assay [2] was found to be 104%; in assay [3], 116%. Further, the fluorescence slope in assay [4] is -0.372 (inactive). In addition, the NADPH fluorescence slope in assay [5] is -1.9e-05 (inactive). The slope in assay [6] is 0.00543 (inactive).
